This is part of a sample that, as a whole, favours compounds with a hit. Of some 83,000 tested, about 20% had one in any assay.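 Results are percent growth after 48 hours of single-concentration exposure. 100 means growth as in untreated cells, lower positive values show inhibition; negative values down to -100 show cell death.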 Unmarked numbers belong to inactive results. Active and inactive are the calls of the source. How the source made its calls: active means growth percent below 10; inactive means the rest.
Tests used:
Assay in all cases: NCI-60 one-dose screen, 48 h (100 = growth as untreated, 0 = no growth, -100 = all killed)
Settings in all cases: 10 µM unless noted
SR leukemia = test system: SR leukemia
RPMI-8226 leukemia = test system: RPMI-8226 leukemia
OVCAR-8 ovarian = test system: OVCAR-8 ovarian
OVCAR-5 ovarian = test system: OVCAR-5 ovarian
OVCAR-4 ovarian = test system: OVCAR-4 ovarian
SK-OV-3 ovarian = test system: SK-OV-3 ovarian
IGROV1 ovarian = test system: IGROV1 ovarian
OVCAR-3 ovarian = test system: OVCAR-3 ovarian
HS 578T breast = test system: HS 578T breast
NCI/ADR-RES ovarian = test system: NCI/ADR-RES ovarian
T-47D breast = test system: T-47D breast
BT-549 breast = test system: BT-549 breast
MDA-MB-435 melanoma = test system: MDA-MB-435 melanoma
SW-620 colon = test system: SW-620 colon
MCF7 breast = test system: MCF7 breast
HCT-116 colon = test system: HCT-116 colon
HCC-2998 colon = test system: HCC-2998 colon
KM12 colon = test system: KM12 colon

SMILES | growth (SR leukemia) | growth (RPMI-8226 leukemia) | growth (OVCAR-8 ovarian) | growth (OVCAR-5 ovarian) | growth (OVCAR-4 ovarian) | growth (SK-OV-3 ovarian) | growth (IGROV1 ovarian) | growth (OVCAR-3 ovarian) | growth (HS 578T breast) | growth (NCI/ADR-RES ovarian) | growth (T-47D breast) | growth (BT-549 breast) | growth (MDA-MB-435 melanoma) | growth (SW-620 colon) | growth (MCF7 breast) | growth (HCT-116 colon) | growth (HCC-2998 colon) | growth (KM12 colon)
C#Cc1nc(C(C)=O)cs1 | 99.6% | 92.5% | 105% | 107% | 105% | 93% | 101% | 112% | 104% | 103% | 101% | 98.5% | 104% | 107% | 90.8% | 95% | 114% | 94.7%
COc1cc2c(cc1OC)C(Sc1ccc(F)cc1)c1c(nc(N)c(C#N)c1N)O2 (centres undefined) | 0.989% (active) | -28% (active) | -15% (active) | -88.2% (active) | -66.1% (active) | -21.6% (active) | -85.7% (active) | -58.9% (active) | -4.38% (active) | -46.4% (active) | -28.1% (active) | 77.6% | -52.9% (active) | -16.7% (active) | -88.3% (active) | -74.2% (active) | -86.1% (active) | -62.9% (active)
C#Cc1nc(/C=C/C(=O)c2nccn2C)cs1 | -40.8% (active) | -39.9% (active) | 27.1% | -87.4% (active) | 33.7% | -59.7% (active) | -59.1% (active) | -64.4% (active) | -6.46% (active) | -26.1% (active) | -23.4% (active) | -59.1% (active) | 1.27% (active) | -24.9% (active) | -30% (active) | -48.8% (active) | -83.1% (active) | -43.5% (active)
CC1(C)NCCC[C@]2(C)[C@H]3C/C(=N\O)C4[C@@H]5C[C@@](C)(CO)CC[C@]5(C)CC[C@@]4(C)[C@]3(C)CC[C@@H]12 (some centres undefined) | 81.2% | 111% | 98.4% | 104% | 99.4% | 107% | 96.5% | 109% | 98.6% | 98.1% | 85.3% | 97.6% | 111% | 103% | 86.9% | 86.3% | 105% | 104%
CCOC(=O)C(=O)CC(=O)N1C(=S)NC(=O)C1CC(C)C (centres undefined) | 112% | 107% | 101% | 98.5% | 102% | 122% | 97.5% | 112% | 111% | 95.3% | 109% | 87.5% | 99.9% | 106% | 95.8% | 95.4% | 97.8% | 98.8%
COc1ccccc1-n1cc(C#N)c(N)c1C(=O)c1ccc(Cl)cc1 | 23.5% | 88.3% | 96.7% | 109% | 98.2% | 101% | 78% | 63.7% | 74.6% | 41.1% | 88.3% | 92.7% | -16.7% (active) | 40.8% | 32.3% | 63.5% | 68.2% | 58.2%
O=C(NNc1nc2cc(F)c(F)cc2n2cccc12)c1cnccn1 | 15.3% | 30.5% | 16.6% | 41.2% | 20.3% | 30.5% | 19.5% | 35.6% | 75.5% | 2.66% (active) | 13.6% | 43.7% | 37.1% | 27.4% | 14% | 17.5% | 40.9% | 22.3%
COc1cc2nc(Cl)nc(Nc3cccc(C4=Nc5c(N)nc(N)nc5NC(c5ccc(Cl)cc5)C4)c3)c2cc1OC (centres undefined) | -8.05% (active) | -18.9% (active) | 29.1% | 114% | 101% | 124% | 87.9% | 62.6% | 88.6% | 80.1% | 81.7% | 85.2% | 6.34% (active) | 11.2% | 13% | -44.8% (active) | 4.35% (active) | 14.1%
